# In PubChem BioAssay AID2288 (National Center for Advancing Translational Sciences (NCATS), 2010):
# Fewer than 10 of roughly 340,000 compounds were called active. Not shown: some 2% with an inconclusive outcome. Calls follow the shape of the dose curve; as a rule, active = well fitted curve in the direction sought with a large enough effect; inconclusive = small, poorly fitted or top-dose-only effect, or another doubt; inactive = no such curve, though single readings can be large or run the other way. These entries were drawn from the full list.
# Experiment: qHTS Assay for Modulators of miRNAs and/orActivators of miR-21;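 also: miR-21 action dims this reporter so a rising signal means less miR-21 action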
# Conditions: HeLa miR-21 FLuc reporter, luciferase, 48 h; series mostly up to 38.3 µM
# Text: MLSCN Grant: 1 R21 NS059478-01 Assay Provider: Qihong Huang, The Wistar Institute NCGC Assay Overview: MicroRNAs (miRNAs) are endogenously encoded small (~20-25 nucleotides), nonprotein-coding RNAs that are involved in post-transcriptional repression of target messenger RNAs (mRNAs) (Le and Hannon, 2004). Estimated to be involved in the regulation of 30% of all protein-coding mRNAs (Filipowicz et al., 2008), miRNAs play a significant role in many biological processes including cellular differentiation and tissue development (Ghildiyal and Zamore, 2009).
# NCGC Assay Protocol Summary: Reagents: HeLa cells stably expressing firefly luciferase (FLuc) under the control of a CMV promoter (upstream) and a miR-21 binding sequence directly downstream of the gene. These cells endogenously express miR-21. Control compounds used were compound C3 (provided by collaborator), N6-phenyladenosine (MP Biomedicals, 0215379625), and DMSO. Assay Summary: 6uL of HeLa miR-21-FLuc cells in assay buffer (DMEM, Invitrogen #21063-029; 10% FBS, HyClone #SH30071.03) were dispensed at 2000cells/well (3.3 x 10^5 cells/mL) into Greiner solid-white TC-treated 1536-well plates using a Multidrop Combi (Thermo Fisher Scientific). Plates were incubated for one hour at 37 degree Celsius, 95% humidity, 5% CO2. These assay plates were then treated with 23nL of compound or DMSO using a Kalypsys pin tool, which allows for delivery of a 24-point titration of each compound to the assay plate, with a final compound concentration ranging from approximately 40uM to 5pM. Assay plates were then incubated for 48 hours. After incubation, plates were allowed to come to RT for one hour prior to delivery of 3uL of 3X luciferase detection reagent. After a 15 minute incubation to allow for cell lysis, luciferase activity was measured using a ViewLux CCD imager (PerkinElmer), with an average exposure time of 2-12 seconds. Keywords: NIH Roadmap, MLPCN, MLSMR, qHTS, miR-21, microRNA, firefly luciferase, FLuc.
row,Compound,outcome
1,COc1ccc(-c2[nH]c3c(c2-c2c(-n4cccc4)n(C)c(=O)n(C)c2=O)c(=O)n(C)c(=O)n3C)cc1,inactive
2,O=c1c2cccnc2n(Cc2cccc(F)c2)c(=O)n1Cc1ccccc1Cl,inactive
3,Cc1ccc(-c2nc(Cn3c(=O)cc(-c4ccccc4)c4c(C)nn(C)c43)c(C)o2)cc1,inactive
4,COC(=O)c1c(NC(=O)C(C)Oc2ccc(Cl)c(C)c2)sc(C)c1C (centres undefined),inactive
5,Cc1cccc(Cn2c(SCc3ccc(C(=O)N4CCC(C)CC4)cc3)nc3ccncc32)c1,inactive
6,CCc1cnc2c(c1SCC(=O)c1ccccc1)c(=O)n(C)c(=O)n2C,inactive
7,CC(C)c1ccc(NC(=O)c2ccc(Cn3nc(N4CCN(c5ccccc5)CC4)ccc3=O)o2)cc1,inactive
8,Cc1ccc(-c2nnc3c4ccccc4c(C)nn23)cc1NC(=O)c1cccc(Br)c1,inactive
9,CC(=O)c1ccc(NC(c2ccc(F)cc2)c2nnc(-c3ccccc3)o2)cc1 (centres undefined),inactive
10,CCN(C(=O)Cn1cnc2sc(C)c(S(=O)(=O)N3CCN(c4ncccn4)CC3)c2c1=O)c1ccccc1F,inactive
11,Cc1cccc(N2CCN(C3=C(c4ccccc4)C(=O)c4ccccc43)CC2)c1C,inactive
12,COc1cccc(NC(=O)c2csnn2)c1,inactive
13,N#C/C(=C\c1cccc(F)c1)c1nc(-c2cc3c(ccc4ccccc43)oc2=O)cs1,inactive
14,CC(=O)c1ccc(NC(=O)C2CCN(S(=O)(=O)c3c(C)noc3/C=C/c3ccc(C)cc3)CC2)cc1,inactive
15,CCOc1ccccc1C(=O)NC1(C(F)(F)F)C(=O)Nc2c1c(=O)[nH]c(=O)n2-c1ccc(F)cc1 (centres undefined),inactive
16,O=C1CN(C(=O)Nc2ccccc2C(F)(F)F)C(c2ccccc2)c2c(sc3c2CCCC3)N1 (centres undefined),inactive
17,O=C1OC(C(=O)Nc2cccc(Br)c2)Cc2ccccc21 (centres undefined),inactive
18,O=C(CCOc1ccccc1)N(Cc1cccnc1)c1nc2ccc(Cl)cc2s1,inactive
19,CC(C)(C)NC(=O)CSc1nc(-c2ccc(F)cc2)cc(C(F)(F)F)n1,inactive
20,O=C(CSc1nc2nccnc2c(=O)n1CCc1c[nH]c2ccccc12)Nc1ccccc1F,inactive
21,Cn1c(SCC(=O)N2CCCc3ccccc32)ncc(C(=O)Nc2ccc(F)cc2)c1=O,inactive
22,Cc1ccc(Cl)cc1N(C)C(=O)Cn1nc(Cc2cccnc2)c2ccccc2c1=O,inactive

row,Compound,outcome
1,COc1ccc(SCc2cc(=O)c3ccc(C)c(C)c3[nH]2)cc1,inactive
2,Cc1cccc(OCCSc2nc3ccccc3n2CC(=O)N2CCCCC2)c1C,inactive
3,COc1ccc(NC(=O)C(c2ccccc2)N2Cc3ccccc3C2=O)cc1 (centres undefined),inactive
4,CCCN1CN=C(NS(=O)(=O)c2ccc(NC(C)=O)cc2)NC1,inactive
5,COc1ccc(-c2nn3c(=O)cc(CN4CCN(C(=O)c5ccc(OC)c(OC)c5)CC4)nc3s2)cc1,inactive
6,CCOC(=O)c1c(C)[nH]c(C)c1S(=O)(=O)N(C)CC(=O)N1CCN(c2ccccc2)CC1,inactive
7,COc1ccc2c(c1)c(=O)c(C(=O)c1ccccc1)cn2CC(=O)Nc1ccc2c(c1)OCCO2,inactive
8,Cc1ccc(CNS(=O)(=O)c2ccc(C(=O)N(C)C)s2)cc1,inactive
9,COc1ccc(-c2c3c(=O)n(C)c(=O)n(C)c3c3c(C)nc4ccccc4n23)cc1,inactive
10,Cc1ccc(CN(C(=O)COc2ccc(Cl)cc2C)C2CCS(=O)(=O)C2)o1 (centres undefined),inactive
11,Cc1ccc(NC(=O)c2ccc3[nH]c(C)cc(=O)c3c2)c(C)c1,inactive
12,Cc1ccccc1CCNC(=O)C1CCN(c2nc3ccccc3nc2C(F)(F)F)CC1,inactive
13,COC(=O)c1ccc(NC(=O)CCc2c(C)nn(-c3ccc(N4CCCC4)nn3)c2C)cc1,inactive
14,Cc1cc(C)cc(NC(=O)c2cnc3sc(N4CCCC4)nn3c2=O)c1,inactive
15,O=C(Cn1cnc2c(oc3ccccc32)c1=O)Nc1ccc(OC(F)(F)F)cc1,inactive
16,COc1ccccc1C(=O)OCc1cc(=O)n2nc(-c3cccs3)sc2n1,inactive
17,Cc1ccc(-c2nnc(SCc3ccccc3C)o2)cc1,inactive
18,CCN(CC)C(=O)CSc1nc2ccsc2c(=O)n1Cc1ccccc1Cl,inactive
19,COc1ccc(CCNCc2c(C(=O)O)c(C)n(Cc3cccc(C)c3)c2C)cc1OC,inactive
20,COc1ccc(-n2c(=O)c3c(c4cc(OC)ccc4n3C)n(Cc3cccc(C)c3)c2=O)cc1,inactive
21,COc1ccc(OC)c(CCNC(=O)CCCn2c(=O)c3cccn3c3cccnc32)c1,inactive
22,Cc1nn2c(=O)cc(COC(=O)c3cccc(NC(=O)COc4ccccc4Cl)c3)nc2s1,inactive
